Measurements: PubChem BioAssay (Tox21)
Values joined by “and” are separate entries in the source; they are usually repeats but may differ in a detail not shown here. Equal values may be shown once. Results filed as inconclusive are left out. Where a call stands in place of a potency, no number is given. Some structures have more than one record in an assay (separate samples or runs), and their calls can disagree. Active and inactive are the calls of the source. Unless noted, calls follow the shape of the full dose curve.

Legend:
[1] = Nuclear factor erythroid 2-related factor 2/antioxidant responsive element (Nrf2/ARE) small molecule agonists: qHTS cell viability counter screen in human keratinocytes (AID 1919968; active = well fitted curve in the direction sought with a large enough effect in the repeat runs; an effect the other way counts as inactive or inconclusive; also: nearly all actives have a fitted effect of over 55% in size; also: potency is read from the fitted curve at half-maximal effect)
Method in brief: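 Measured as CellTiter-Fluor fluorescence, this readout tracks cytotoxicity in the same wells as the ARE-luciferase screen. HaCaT reporter cells (1,500/well) received compounds after a 5 h pre-incubation and were exposed for 23 h.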

[2] = Nuclear factor erythroid 2-related factor 2/antioxidant responsive element (Nrf2/ARE) small molecule agonists: luciferase reporter gene qHTS assay in human keratinocytes (AID 1919969); also: nearly all actives have a fitted effect of over 35% in size
[3] = biological target: Gonadotropin-releasing hormone receptor (Homo sapiens) (UniProt P30968); test: Human gonadotropin-releasing hormone receptor (GnRHR) small molecule agonists, calcium flux assay in GnRHR-HEK293 cells (AID 1920063); also: nearly all actives have a fitted effect of over 35% in size
Method in brief: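 Fluorescence kinetics (480 nm excitation, 540 nm emission; 3 min, 1 s steps) report calcium mobilisation in human GnRHR-HEK293 cells in agonist mode. Dye incubation: 1 h, 37 C.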

[4] = biological target: KiSS-1 receptor (Homo sapiens) (UniProt Q969F8); test: Human kisspeptin (KISS1R) small molecule agonists, calcium flux assay in KISS1R-HEK293 cells (AID 1920064; active = well fitted curve in the direction sought with a large enough effect in the repeat runs; an effect the other way counts as inactive or inconclusive)
Method in brief: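 Measures KISS1R agonism through calcium-sensitive dye fluorescence in stably transfected HEK293 cells, read for 3 min after pin-tool compound delivery; 15-point titrations in triplicate.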

[5] = p53 small molecule agonists, cell-based qHTS assay with human liver microsomes (AID 1963577)
Method in brief: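 p53RE-bla reporter cells were pre-incubated 5 h at 37 C, then treated with compounds plus human liver microsomes (0.5 mg/mL final) and NADPH (0.5 mg/mL final) for 16 h at 37 C. Beta-lactamase activity was read by LiveBLAzer fluorescence after 2 h at room temperature.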

[6] = p53 small molecule agonists, cell-based qHTS assay with rat liver microsomes (AID 1963578)
Method in brief: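 p53RE-bla cells were exposed to compounds together with rat liver microsomes (0.5 mg/mL final) and NADPH (0.5 mg/mL final) for 16 h at 37 C, then read by LiveBLAzer beta-lactamase fluorescence after 2 h at room temperature.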

[7] = p53 small molecule agonists, cell-based qHTS assay with human liver microsomes: qHTS cell viability counter screen (AID 1963579); also: nearly all actives have a fitted effect of over 45% in size; also: potency is read from the fitted curve at half-maximal effect
Method in brief: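 p53RE-bla cells (4,000/well) were pre-incubated 5 h at 37 C, then given compounds in DMSO plus human liver microsomes (0.5 mg/mL final) and NADPH (0.5 mg/mL final) for 16 h at 37 C. Viability was read by CellTiter-Glo luminescence.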

[8] = p53 small molecule agonists, cell-based qHTS assay with rat liver microsomes: qHTS cell viability counter screen (AID 1963580); also: nearly all actives have a fitted effect of over 45% in size
Method in brief: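 Viability is assessed in parallel with the p53 reporter read: HCT-116 p53RE-bla cells receive compounds plus rat microsomes and NADPH (0.5 mg/mL final apiece), incubate 16 h at 37 C, and then CellTiter-Glo luminescence is recorded.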

[9] = p53 small molecule agonists, cell-based qHTS assay: qHTS cell viability counter screen (AID 1963581); also: nearly all actives have a fitted effect of over 45% in size
Method in brief: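 In the same plates used for the p53 bla reporter, HCT-116 cells given compounds for 16 h at 37 C received CellTiter-Glo; luminescence was recorded 30 min later at room temperature.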

[10] = p53 small molecule agonists, cell-based qHTS assay (AID 1963582; active = well fitted activation curve with a large enough effect in the signal ratio in the repeat runs, not every such curve was filed as active; the % refers to the signal ratio)
Method in brief: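 Compounds are pin-transferred in DMSO onto p53RE-bla cells and incubated 16 h at 37 C. The B/G FRET beta-lactamase substrate is then applied for 2 h at RT and fluorescence recorded.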

[11] = biological target: 5-hydroxytryptamine receptor 2A (Homo sapiens) (UniProt P28223); test: 5-hydroxytryptamine receptor 2A (HTR2A) small molecule antagonists, cell-based qHTS assay (AID 1963586); also: nearly all actives have a fitted effect of over 45% in size
Method in brief: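 Antagonist-mode intracellular calcium assay: DOI (4 nM) added after 5 min compound pre-incubation at room temperature to dye-loaded HTR2A-CHO cells. Fluorescence followed for 3 min, sampled every second.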

[12] = biological target: 5-hydroxytryptamine receptor 2A (Homo sapiens) (UniProt P28223); test: 5-hydroxytryptamine receptor 2A (HTR2A) small molecule agonists, cell-based qHTS assay (AID 1963587); also: nearly all actives have a fitted effect of over 30% in size
Method in brief: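 CHO cells stably expressing human HTR2A, plated 18 h, loaded with calcium dye 1 h at 37 C. Agonist mode: compounds added and intracellular calcium fluorescence recorded kinetically for 2 min at 1 sec intervals.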

[13] = biological target: Muscarinic acetylcholine receptor M1 (Homo sapiens) (UniProt P11229); test: Cholinergic receptor muscarinic 1 (CHRM1) small molecule antagonists, cell-based qHTS assay (AID 1963588); also: nearly all actives have a fitted effect of over 40% in size
Method in brief: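 CHRM1-CHO calcium-flux assay, antagonist mode. Cells were seeded 18 h, dye-loaded 1 h at 37 C and given compound for 5 min at RT, then acetylcholine was added at 50nM. FDSS fluorescence was read 3 min; 15 concentrations, three runs.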

[14] = biological target: Muscarinic acetylcholine receptor M1 (Homo sapiens) (UniProt P11229); test: Cholinergic receptor muscarinic 1 (CHRM1) small molecule agonists, cell-based qHTS assay (AID 1963589); also: nearly all actives have a fitted effect of over 35% in size
Method in brief: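 Each compound was tested at 15 concentrations across three independent runs on dye-loaded CHO cells stably expressing human CHRM1, reading intracellular calcium fluorescence kinetically at 1 sec intervals.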

[15] = cAMP Responsive Elements (CRE) small molecule antagonists, cell-based qHTS assay (AID 1963591; active = well fitted inhibition curve with a large enough effect in the signal ratio in the repeat runs, not every such curve was filed as active; the % refers to the signal ratio)
Method in brief: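 Inhibition of NKH477-driven (0.25 uM final) CRE-beta-lactamase signal in HEK293T cells, 3 h compound exposure at 37 °C, detected by FRET substrate fluorescence.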

[16] = biological target: Beta-2 adrenergic receptor (Homo sapiens) (UniProt P07550); test: Adrenergic beta2 receptor (ADRB2) small molecule agonists, cell-based qHTS assay (AID 1963593);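 also: CHO cells stably overexpressing human ADRB2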
Method in brief: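 CHO cells stably over-expressing ADRB2 were plated overnight at 37C, then dosed with compounds plus a stimulation mix containing 100uM IBMX and 25uM Ro-20-1724 for 0.5hr at room temperature. cAMP was measured by HTRF competition, 1hr.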

[17] = biological target: D(2) dopamine receptor (Homo sapiens) (UniProt P14416); test: Dopamine D2 receptor (DRD2) small molecule agonists, cell-based qHTS assay (AID 1963594); also: nearly all actives have a fitted effect of over 35% in size
Method in brief: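 HEK293 cells stably expressing human DRD2, pre-treated with PDE inhibitor Ro20-1724 (0.1 mM final) and compound 10 min at room temperature, then stimulated with NKH477 (200nM […]) for 30 min. cAMP read by HTRF (665/620 nm).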

[18] = biological target: D(2) dopamine receptor (Homo sapiens) (UniProt P14416); test: Dopamine D2 receptor (DRD2) small molecule antagonists, cell-based qHTS assay (AID 1963595; active = well fitted inhibition curve with a large enough effect in the signal ratio in the repeat runs, with a control signal flat; the % refers to the signal ratio)
Method in brief: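 Antagonist mode in DRD2-HEK293 cells: after compound addition with 0.1 mM Ro20-1724, cells received quinpirole (12 nM) and NKH477 (200 nM) for 30 min at room temperature; HTRF cAMP read after 1 h detection.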

[19] = cAMP Responsive Elements (CRE) small molecule agonists, cell-based qHTS assay (AID 1963590)
Method in brief: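 Cell line: CRE-bla HEK 293T; medium DMEM/10% dialyzed FBS/0.1 mM NEAA/1 mM pyruvate/25 mM HEPES; 3 h compound exposure; beta-lactamase FRET readout after 2 h substrate loading at RT.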

[20] = biological target: Beta-2 adrenergic receptor (Homo sapiens) (UniProt P07550); test: Adrenergic beta2 receptor (ADRB2) small molecule antagonists, cell-based qHTS assay (AID 1963592); also: series mostly up to about 92 µM; nearly all actives have a fitted effect of over 50% in size
Method in brief: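 Cells (CHO, stable ADRB2 overexpression) incubated 18-20hr at 37C; compounds added from DMSO; agonist mix (1nM isoproterenol, 100uM IBMX, 25uM Ro-20-1724) added; 0.5hr RT; d2-cAMP and anti-cAMP-cryptate added; 1hr RT; 665/615 nm read.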

Beta-2 adrenergic receptor (Homo sapiens), sequence (P07550 whole entry, looked up): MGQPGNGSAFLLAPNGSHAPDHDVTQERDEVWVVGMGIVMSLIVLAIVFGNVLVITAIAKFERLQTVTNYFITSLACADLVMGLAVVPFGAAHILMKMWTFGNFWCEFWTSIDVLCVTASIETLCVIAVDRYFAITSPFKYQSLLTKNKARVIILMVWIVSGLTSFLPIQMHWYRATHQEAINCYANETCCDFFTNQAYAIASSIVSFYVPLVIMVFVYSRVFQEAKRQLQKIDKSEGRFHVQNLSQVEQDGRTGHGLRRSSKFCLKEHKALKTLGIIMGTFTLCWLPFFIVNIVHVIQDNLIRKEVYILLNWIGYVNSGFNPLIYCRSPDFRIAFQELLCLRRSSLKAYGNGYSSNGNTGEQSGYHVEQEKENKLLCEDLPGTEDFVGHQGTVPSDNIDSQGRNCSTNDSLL
D(2) dopamine receptor (Homo sapiens), sequence (P14416 whole entry, looked up): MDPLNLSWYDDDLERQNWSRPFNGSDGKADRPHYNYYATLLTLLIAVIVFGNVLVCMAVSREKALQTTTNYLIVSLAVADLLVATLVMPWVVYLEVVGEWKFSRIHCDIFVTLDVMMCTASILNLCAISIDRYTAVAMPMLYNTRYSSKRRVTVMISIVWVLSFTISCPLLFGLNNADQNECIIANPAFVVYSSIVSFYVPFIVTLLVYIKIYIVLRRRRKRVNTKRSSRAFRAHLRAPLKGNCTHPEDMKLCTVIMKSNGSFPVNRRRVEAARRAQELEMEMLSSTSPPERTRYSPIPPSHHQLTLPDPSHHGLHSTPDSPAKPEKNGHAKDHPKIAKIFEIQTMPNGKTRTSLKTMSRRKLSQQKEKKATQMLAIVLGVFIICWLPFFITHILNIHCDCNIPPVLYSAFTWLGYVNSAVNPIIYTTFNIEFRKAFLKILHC
KiSS-1 receptor (Homo sapiens), sequence (Q969F8 whole entry, looked up): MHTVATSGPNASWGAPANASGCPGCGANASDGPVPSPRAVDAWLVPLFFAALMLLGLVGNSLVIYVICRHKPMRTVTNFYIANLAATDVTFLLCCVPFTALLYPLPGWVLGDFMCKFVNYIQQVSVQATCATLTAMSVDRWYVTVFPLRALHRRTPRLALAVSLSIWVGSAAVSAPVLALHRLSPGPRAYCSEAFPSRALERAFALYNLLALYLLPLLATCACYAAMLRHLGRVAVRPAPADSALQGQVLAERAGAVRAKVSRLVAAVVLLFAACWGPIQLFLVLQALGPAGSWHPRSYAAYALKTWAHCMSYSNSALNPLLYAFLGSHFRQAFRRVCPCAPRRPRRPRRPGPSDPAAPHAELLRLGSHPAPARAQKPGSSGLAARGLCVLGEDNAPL
5-hydroxytryptamine receptor 2A (Homo sapiens), sequence (P28223 whole entry, looked up): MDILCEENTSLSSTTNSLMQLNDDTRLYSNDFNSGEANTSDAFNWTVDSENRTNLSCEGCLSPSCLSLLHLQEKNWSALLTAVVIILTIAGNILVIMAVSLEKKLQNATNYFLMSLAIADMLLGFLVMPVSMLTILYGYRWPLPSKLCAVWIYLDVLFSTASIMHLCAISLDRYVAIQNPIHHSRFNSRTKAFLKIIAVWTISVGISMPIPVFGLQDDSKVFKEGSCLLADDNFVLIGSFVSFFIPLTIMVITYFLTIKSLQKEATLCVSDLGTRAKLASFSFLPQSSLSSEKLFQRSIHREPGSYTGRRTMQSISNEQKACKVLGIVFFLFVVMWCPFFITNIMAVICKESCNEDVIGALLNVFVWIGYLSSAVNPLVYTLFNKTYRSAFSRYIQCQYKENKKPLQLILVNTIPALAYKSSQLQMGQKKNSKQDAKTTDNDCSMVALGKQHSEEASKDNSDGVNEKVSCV
Gonadotropin-releasing hormone receptor (Homo sapiens), sequence (P30968 whole entry, looked up): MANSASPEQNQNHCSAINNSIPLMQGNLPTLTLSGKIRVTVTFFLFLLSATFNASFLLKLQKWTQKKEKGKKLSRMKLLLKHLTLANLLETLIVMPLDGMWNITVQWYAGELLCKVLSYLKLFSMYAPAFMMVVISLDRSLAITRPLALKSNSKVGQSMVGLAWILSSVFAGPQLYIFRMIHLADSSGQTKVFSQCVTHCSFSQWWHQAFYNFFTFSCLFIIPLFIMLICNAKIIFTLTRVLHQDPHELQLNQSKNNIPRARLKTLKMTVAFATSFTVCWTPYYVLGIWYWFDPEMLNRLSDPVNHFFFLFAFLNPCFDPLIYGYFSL
Muscarinic acetylcholine receptor M1 (Homo sapiens), sequence (P11229 whole entry, looked up): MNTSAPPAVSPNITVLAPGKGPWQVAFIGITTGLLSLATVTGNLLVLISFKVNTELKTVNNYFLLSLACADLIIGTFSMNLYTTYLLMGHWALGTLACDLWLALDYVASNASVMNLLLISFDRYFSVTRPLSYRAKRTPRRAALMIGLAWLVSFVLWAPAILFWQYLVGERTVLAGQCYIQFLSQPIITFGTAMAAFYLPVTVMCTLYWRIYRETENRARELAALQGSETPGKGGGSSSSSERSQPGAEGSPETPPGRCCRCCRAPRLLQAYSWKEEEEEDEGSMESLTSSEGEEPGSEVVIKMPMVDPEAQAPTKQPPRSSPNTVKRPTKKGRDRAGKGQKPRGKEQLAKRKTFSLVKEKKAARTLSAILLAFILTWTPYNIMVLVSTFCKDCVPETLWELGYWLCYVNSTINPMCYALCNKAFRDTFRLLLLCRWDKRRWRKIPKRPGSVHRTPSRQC

Compound	Potency [1]	Potency [2]	Potency [3]	Potency [4]	Potency [5]	Potency [6]	Potency [7]	Potency [8]	Potency [9]	Potency [10]	Potency [11]	Potency [12]	Potency [13]	Potency [14]	Potency [15]	Potency [16]	Potency [17]	Potency [18]	Potency [19]	Potency [20]
CCCCCCCCSCC	inactive	inactive	inactive	inactive	inactive	inactive	inactive	inactive	inactive	inactive	inactive	inactive	inactive	inactive	inactive	inactive	inactive	inactive	–	–
C=C(C)C(=O)NCCC[N+](C)(C)C	inactive	inactive	inactive	inactive	inactive	inactive	inactive	inactive	inactive	inactive	inactive	inactive	inactive	–	inactive	–	inactive	inactive	inactive	inactive
CC(=O)SC[C@@H](C)C(=O)N1CCC[C@H]1C(=O)N[C@@H](Cc1ccccc1)C(=O)O	inactive	inactive	inactive	inactive	inactive	inactive	inactive	inactive	inactive	inactive	inactive	inactive	inactive	inactive	inactive	–	inactive	inactive	inactive	inactive
CC(C)(C)CC(C)(C)c1ccc(OCCOCC[N+](C)(C)Cc2ccccc2)cc1	24.3 µM (active) and 10.6 µM (active)	inactive	inactive	inactive	inactive	inactive	20.4 µM (active) and inactive	inactive	inactive	inactive	–	–	–	–	inactive	–	inactive	–	–	–
C[Si]1(C)O[Si](C)(C)O[Si](C)(C)O[Si](C)(C)O[Si](C)(C)O1	inactive	inactive	inactive	inactive	inactive	inactive	inactive	inactive	–	inactive	inactive	inactive	inactive	–	inactive	–	inactive	inactive	inactive	–
C=C1CC/C=C(\C)CC[C@@H]2[C@@H]1CC2(C)C	inactive	inactive	inactive	inactive	inactive	inactive	inactive	inactive	inactive	–	inactive	inactive	inactive	–	inactive	–	inactive	inactive	inactive	inactive
O=C(O)C[C@H](NC(=O)OCc1ccccc1)C(=O)O	inactive	inactive	inactive	inactive	inactive	inactive	inactive	inactive	inactive	inactive	inactive	inactive	inactive	inactive	inactive	–	inactive	inactive	inactive	inactive
Cc1ncsc1CCO	inactive	inactive	inactive	inactive	inactive	inactive	inactive	inactive	inactive	inactive	–	inactive	–	inactive	inactive	inactive	inactive	inactive	inactive	inactive
